Measurements from PubChem BioAssay AID624330 (Southern Research Specialized Biocontainment Screening …, 2012).
Hit rate of the full screen: of about 340,000 compounds, about 2,100 (0.62%) were called active.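 The calls were made as follows: active = first-screen hits whose inhibition reached a set limit at any dose in the follow-up dose series; inconclusive = inhibition above the set first-screen limit but never retested; inactive = the rest.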 The list is a sample of the results. Measured potencies and affinities stand elsewhere.

The molecules below were run against Rac GTPase-activating protein 1 (Homo sapiens) (UniProt Q9H0H5) (assay: blockers of MgcRacGAP-driven Rac1 GTP hydrolysis – biochemical, ADP Hunter fluorescence, primary and confirmatory, confirmation (AID 624330;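 also: fluorescence reports GDP produced by GAP-driven GTP hydrolysis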)). Details: MgcRacGAP-stimulated Rac1 GTP hydrolysis, at 30 µM, stronger effect = higher value, GST-tagged Rac1 F28L mutant substrate.
Sequence of Rac GTPase-activating protein 1 (Homo sapiens) (Q9H0H5 whole entry, looked up): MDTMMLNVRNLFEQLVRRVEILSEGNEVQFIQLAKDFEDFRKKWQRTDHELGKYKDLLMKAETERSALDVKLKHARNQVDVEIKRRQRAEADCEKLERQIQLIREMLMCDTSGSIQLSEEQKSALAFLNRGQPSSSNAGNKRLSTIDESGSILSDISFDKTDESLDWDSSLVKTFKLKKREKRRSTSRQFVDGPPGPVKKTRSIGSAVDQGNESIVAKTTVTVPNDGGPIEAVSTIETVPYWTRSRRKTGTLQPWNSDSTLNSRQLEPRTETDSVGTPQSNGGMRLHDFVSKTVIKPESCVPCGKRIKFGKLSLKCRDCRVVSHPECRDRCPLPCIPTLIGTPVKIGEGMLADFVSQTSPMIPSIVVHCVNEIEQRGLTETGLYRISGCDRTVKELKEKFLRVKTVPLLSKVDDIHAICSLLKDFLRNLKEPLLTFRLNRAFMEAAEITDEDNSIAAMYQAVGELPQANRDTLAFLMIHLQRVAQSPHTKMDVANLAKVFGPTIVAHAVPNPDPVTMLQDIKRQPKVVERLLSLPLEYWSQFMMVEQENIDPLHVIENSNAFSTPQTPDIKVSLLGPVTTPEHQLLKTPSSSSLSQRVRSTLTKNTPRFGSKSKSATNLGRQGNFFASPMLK

inhibition, inactive:
O=C(CCl)Nc1sccc1C(=O)c1ccccc1 11.5%
CCOc1ccc(C2Nc3ccc4ccccc4c3-c3c2c(=O)oc2ccccc32)cc1 (stereo unspecified) 5.67%
CC(=O)CCc1c(C)nc2ccc(C(=O)O)cc2c1Cl -3.43%
Cc1nc2ccc(C(=O)O)cc2nc1C 8.31%
Cc1cc(C)nc(NC2=NCCN2C(=O)NC2CCCCC2)n1 1.52%
Nc1ncnc2c1ncn2[C@@H]1O[C@H](CNCc2ccccc2OCc2ccc(Cl)cc2Cl)[C@@H](O)[C@H]1O 6.96%
COc1ccccc1/C=N/NC(=O)c1ccc(NC(=O)c2ccccc2Br)cc1 1.59%
Cc1ccc(NC(=O)NC(=O)CSc2n[nH]c(N)n2)c(C)c1 -33.7%
Cc1oc(-c2nc3ccccc3n2C)cc1C(=O)c1ccccc1 -4.53%
O=C(CN1CCN(Cc2ccc3c(c2)OCO3)CC1)Nc1ccc(N2CCOCC2)cc1 -4.89%
CC(=O)N1CCN(c2ccc(NC(=O)c3ccc4c(c3)OCO4)cc2)CC1 9.85%
O=C(O)c1ccc(NCc2ccc3c(c2)OCO3)cc1 7.49%
O=C(O)c1cc(NCc2ccc3c(c2)OCO3)ccc1N1CCOCC1 12.2%
O=C(NCc1ccc2c(c1)OCO2)C(=O)NCC1OCCN1S(=O)(=O)c1ccccc1 (stereo unspecified) 4.4%
Cc1cccc(OCC(=O)N2CCCc3ccccc32)c1 -0.63%
COc1ccc(CN(C)CCCn2cnc(C(=O)Nc3ccc(C)c(C)c3)n2)cc1OC 8.28%
O=C(c1ccco1)N1CCN(Cc2cccc3ccccc23)CC1 15.8%
COc1cccc(CN2CCN(c3ncccn3)CC2)c1OC 2.75%
COc1ccccc1CN1CCN(C(=O)c2ccco2)CC1 -1.8%
CN1CCN(Cc2cccc(Oc3ccccc3)c2)CC1 4.23%
CCN1CCN(Cc2cccc(Oc3ccccc3)c2)CC1 22.4%
COc1cc(CN2CCN(Cc3ccccc3C(F)(F)F)CC2)cc(OC)c1OC 5.51%
Cc1cc(Br)ccc1NC(=O)CCSc1ccccc1 2.79%
Cc1ccc(NC(=O)c2cc(N(C)C)ccc2[P+](=O)O)cc1 4.54%
Cc1ccc(C(=O)O)cc1N1CCCC1=O -7.73%
CCC(Sc1nc2n[nH]c(C)c2c(=N)n1-c1ccc(C)c(Cl)c1)C(=O)N1CCOCC1 (stereo unspecified) 8.01%
c1ccc2c(c1)CCN(C1CCCCC1)C2 26.9%
Oc1ccccc1CN1CCCC(N2CCc3ccccc3C2)C1 (stereo unspecified) 12.1%
COCCN(CCOC)C(=O)COC(=O)c1ccc(Cl)c(S(=O)(=O)N(C)c2ccccc2)c1 3.9%
O=S1(=O)N=C(SCCO)c2ccccc21 4.31%
CC1=C(SCc2ccccc2)C(=O)c2ccccc2C1=O -10.4%
Cc1ccc(OCCNC(=O)C(C)SCC(=O)Nc2ccc(F)cc2)cc1 (stereo unspecified) 1.75%
O=C(O)c1ccc2c(c1)C(=O)N(c1ccc(Nc3ccccc3)cc1)C2=O 9.3%
O=C1C=CC(=O)N1c1ccc(O)cc1 15.3%
O=C(c1ccc(Cl)c(Cl)c1)c1cc(-c2ccccn2)c(N2CCOCC2)s1 6.1%
COc1ccc(-c2cc(C(=O)N3CCN(c4ccccc4)CC3)c3ccccc3n2)cc1 -2.68%
COc1ccc(N2CCN(C(=O)c3cc(C4CC4)nn3-c3ccccc3)CC2)cc1 27.4%
O=C(c1ccc(Cl)c(S(=O)(=O)N2CCCCC2)c1)N1CCN(c2ccccc2)CC1 11.4%
O=C(c1ccccc1)N1CCN(c2ccccc2)CC1 5.43%
O=C(c1cc(C2CC2)nn1-c1ccccc1)N1CCN(c2ccccc2O)CC1 5.58%
O=C(c1ccc(Cl)c(S(=O)(=O)N2CCCC2)c1)N1CCN(c2ccc(F)cc2)CC1 6.75%
CC(=O)c1ccc(N2CCN(C(=O)c3ccc(C(=O)c4ccccc4)cc3)CC2)cc1 -1.4%
Cc1ccc(-c2cc(C(=O)N3CCN(c4ccccc4O)CC3)c3ccccc3n2)cc1 2.39%
CCOC(=O)c1c(C)[nH]c(C(=O)N/N=C/c2ccc(OC)c(OC)c2)c1C -4.46%
COc1ccc(NC(=O)c2cccc(NC3=NC4CS(=O)(=O)CC4S3)c2)cc1Cl (stereo unspecified) 10.8%
CCc1nnc(N/N=C\c2ccc(OC(C)=O)c(OC)c2)n1N 10.6%
CCC1(CC)C(=O)N(c2ccccc2)C(=N)N(c2ccccc2)C1=O -9.62%
N#Cc1cccc(NC(=O)CN2CCN(Cc3ccccc3)CC2)c1 10.1%
Cc1nc(N)c2c(Cc3cccc4ccccc34)nn(C(C)(C)C)c2n1 2.87%
COc1ccccc1CN(C)C(=O)c1sccc1-c1ccccc1 -0.12%
Cc1ccc(/C(N)=N/OC(=O)c2ccc3ccccc3c2)cc1 7.71%
O=C(NCCCN1CCOCC1)c1cc(-c2ccc(F)cc2)on1 5.56%
C/C(=N/NC(=O)CNC(=O)c1cccs1)c1ccc(Cl)cc1 5.28%
COc1ccc2c(c1)Cc1sc(NC(=O)c3ccccc3)nc1-2 15.1%
COc1ccc(N=Cc2c(O)ccc3ccccc23)cc1 14.5%
COc1cccc(C=Nc2cc(C)on2)c1O 10.4%
Oc1ccc2ccccc2c1/C=N/c1nc2c(s1)CCCC2 16%
COc1cccc(C=Nc2ccc3c(c2)CCC3)c1O 6.65%
COc1ccc2c(c1)CCc1sc(NC(=O)c3ccco3)nc1-2 9.86%
COc1ccc(Cl)cc1NC(=O)CN(C)C(=O)CCCNC(=O)c1ccc(Cl)cc1 -0.09%
CN(C)CCNC(=S)Nc1ccc(Cl)cc1 10.1%
CC(=O)c1ccc(OCc2cc(C(=O)N3CC[C@@H]4CCCC[C@H]4C3)no2)cc1 8.61%
COc1ccccc1NC(=O)CSc1nnc(-c2ccoc2C)n1CC1CCCO1 (stereo unspecified) 9.62%
CCCN(CCC)Cc1c(C(=O)N/N=C/c2ccoc2)nnn1-c1nonc1N 6.21%
S=C(NC1CCCCC1)N1CCN(C2CCCCC2)CC1 6.75%
O=C(CSc1nc(Cc2ccccc2)nc2ccccc12)Nc1nc2c(s1)CCCC2 18.2%
COc1ccc(N2CCN(C(=O)NCc3ccc(OC)c(OC)c3)CC2)cc1 23.4%
COc1cc(CNc2ccc(N3CCN(C(C)=O)CC3)cc2)ccc1OCc1ccc(F)cc1 28.5%
COc1cc(CNc2ccc(N3CCCC3)cc2)ccc1OCc1ccccc1 7.32%
COc1ccc(N2CCN(C(=O)Cc3ccc(OC)c(OC)c3)CC2)cc1 21.6%
O=C(COc1ccccc1)NCC(c1ccco1)N1CCN(c2ccccc2)CC1 (stereo unspecified) -2.01%
CCCCCC(=O)Nc1ccc(N2CCOCC2)c(S(=O)(=O)Nc2ccc(OC)cc2)c1 10.2%
CC(=O)Nc1c(-c2ccccc2)nc2ncccn12 16.1%
CCN(CC)C(=O)Cn1cc(C(=O)C(=O)N(C)C2CCN(C)CC2)c2ccccc21 0.15%
COc1cc(OC)c(OC)cc1/C=N/NC(=S)NCCN1CCOCC1 -4.53%
S=C(NCCCN1CCOCC1)Nc1ccc(Nc2ccccc2)cc1 36.5%
COc1cc(/C=N/NC(=S)NCCN2CCOCC2)cc(OC)c1OC 7.18%
COc1cc(/C=N/NC(=S)NCCN2CCOCC2)cc(OC)c1O 15.1%
Fc1ccc(NC(=S)NCCN2CCOCC2)cc1 4.64%
S=C(NCCN1CCOCC1)N/N=C/c1ccccc1 6.95%
O=S(=O)(c1cccc(-c2nc3ccccc3s2)c1)N1CCCC1 4.17%
Cc1cc(C(=O)N(NC(=O)C(C)C)c2ccccc2)cs1 5.75%
C=CCn1c(=O)c(C(=O)Nc2ccc(C)cn2)c(O)c2ccccc21 7.02%
CCOc1ccc(C(C(=O)NCC2CCCO2)N(Cc2ccccc2)C(=O)c2snc(C(N)=O)c2N)cc1 (stereo unspecified) 6.27%
C=CCc1cc(C=O)cc(OCC)c1O 4.85%
C=CCc1cc(/C=N/n2cnnc2)cc(OCC)c1O 8.86%
CSc1sc2ccccc2[n+]1CCCS(=O)(=O)[O-] 6.67%
CCC(/C=C1\Oc2ccc(OC)cc2N1C)=C\c1sc2ccccc2[n+]1CCCS(=O)(=O)[O-] 20.6%
O=C(COC(=O)c1cc(S(=O)(=O)N2CCOCC2)ccc1Cl)NCc1ccccc1 -0.98%
O=C(COC(=O)/C=C/c1ccc([N+](=O)[O-])cc1)Nc1ccc2[nH]c(=O)[nH]c2c1 8.57%
COc1ccc(Br)cc1CN(C)CC(=O)NCc1ccc(F)cc1 30.8%
COc1ccc(Br)cc1CN(C)CC(=O)NCCc1ccc(S(N)(=O)=O)cc1 -1.98%
COc1cccc(CNS(=O)(=O)c2ccc(N3CCCC3=O)cc2)c1 1.52%
Cc1ccccc1NC(=O)c1cccc(S(=O)(=O)N2CCCCC2)c1 3.86%
CC(C)C(O)(CC#CCN1CCCC1)c1ccccc1 (stereo unspecified) 6.41%
CCn1cc(CN2CCC(C(=O)Nc3cccc(-c4cccc(OC)c4)c3)CC2)c(C)n1 4.15%
